This note sets out measurements from PMC8384837, “Expanding the binding specificity for RNA recognition by a PUF domain”.

This assay has as its target PUM1 PUF domain R5-GIR (Homo sapiens, UniProt Q14671 828-1176, C1007G;R1008I;Q1011R). In words: yeast three-hybrid, YBZ-1, SC-Leu-His + 0.5 mM 3-AT, 4 days. To be noted: tags: N-Gal4 AD-HA kept; label: inside an RPR1-promoter hybrid RNA with tandem MS2 sites; ssRNA. Put shortly:
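The interaction score is the log change in how often each variant appears, from input to selection. Frequencies came from PCR-amplified, Illumina-sequenced repeat regions of Pumilio-1 PUF domain libraries grown in strain YBZ-1 (LexA–MS2 coat fusion, HIS3 reporter) alongside matching RNA elements. Input plates were SC-Leu and selection plates were SC-Leu-His + 0.5 mM 3-AT, each for four days, and the log2 calculation used a pseudocount of 1 where a variant was absent.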
Turning to “GGCUAGAACUAGUGGAUCCCCCGGCGCCCGGCGGCUCGAGCCCGGGUAAGUGUUAAUAGUCUGCAUGCCGCCGGGCGCCAUGCCUGCAGGUCGACUCUAGAAAACAUG”, the binding signal was 1.6 log2 enrichment (interaction score). For “GGCUAGAACUAGUGGAUCCCCCGGCGCCCGGCGGCUCGAGCCCGGGUAAGUGUCAAUAGUCUGCAUGCCGCCGGGCGCCAUGCCUGCAGGUCGACUCUAGAAAACAUG” the value was 4.37 log2 enrichment (interaction score); for “GGCUAGAACUAGUGGAUCCCCCGGCGCCCGGCGGCUCGAGCCCGGGUAAGUGUAAAUAGUCUGCAUGCCGCCGGGCGCCAUGCCUGCAGGUCGACUCUAGAAAACAUG”, 2.43 log2 enrichment (interaction score).
